{"source": "PubChem BioAssay AID652217", "about": "(Sanford-Burnham Center for Chemical Genomics, 2013)", "note": "Screen size: about 1,800 compounds; about 240 (13%) were called active. Rule as the data show it: active = inhibition above about 40%; inactive = the rest. Only a sample is shown.", "data": [{"target": "NEDD8-conjugating enzyme Ubc12 (Homo sapiens) + NEDD8-activating enzyme E1 regulatory subunit (Homo sapiens) (UniProt P61081+Q13564)", "sequence (P61081 whole entry, looked up)": "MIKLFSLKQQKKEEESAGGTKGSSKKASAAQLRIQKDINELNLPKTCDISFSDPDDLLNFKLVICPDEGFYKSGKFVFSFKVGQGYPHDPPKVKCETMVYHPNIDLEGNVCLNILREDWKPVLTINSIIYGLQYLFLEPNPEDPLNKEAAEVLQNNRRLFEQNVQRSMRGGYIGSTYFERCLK", "sequence (Q13564 whole entry, looked up)": "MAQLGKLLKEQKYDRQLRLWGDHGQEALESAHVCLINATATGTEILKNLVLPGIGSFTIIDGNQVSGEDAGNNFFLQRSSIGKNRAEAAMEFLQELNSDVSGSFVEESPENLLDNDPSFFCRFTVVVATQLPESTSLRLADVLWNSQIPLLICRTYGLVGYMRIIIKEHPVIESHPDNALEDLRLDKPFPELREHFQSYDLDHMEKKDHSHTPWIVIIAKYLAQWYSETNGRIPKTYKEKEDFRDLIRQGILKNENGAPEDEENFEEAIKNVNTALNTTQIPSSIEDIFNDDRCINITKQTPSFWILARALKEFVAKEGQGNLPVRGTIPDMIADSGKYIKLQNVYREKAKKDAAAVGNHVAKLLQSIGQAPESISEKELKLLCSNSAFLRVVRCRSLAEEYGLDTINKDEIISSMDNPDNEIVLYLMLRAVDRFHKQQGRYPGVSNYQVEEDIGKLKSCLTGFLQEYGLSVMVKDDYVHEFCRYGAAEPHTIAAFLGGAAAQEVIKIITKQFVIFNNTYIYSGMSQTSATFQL", "assay": "blockade of NEDD8 conjugation to cullin – biochemical, TR-FRET, single concentration, confirmation (AID 652217);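 also: neddylation substrate is the cullin 1 ring ligase complex with SKP2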", "details": "TR-FRET cullin neddylation biochemical assay; at 25 µM; stronger effect = higher value", "values": [{"smiles": "CC(=O)c1ccc(Nc2nc(C(N)c3ccccc3)cs2)cc1", "note": "(stereo not given)", "inhibition": "32.9% (inactive)"}, {"smiles": "COC(=O)C1=CN(Cc2ccc(OC)cc2)C=C(C(=O)OC)C1c1ccc(O)c(OC)c1", "inhibition": "33% (inactive)"}, {"smiles": "O=C(COc1ccccc1Cl)N1N=C(c2cccs2)CC1c1ccco1", "note": "(stereo not given)", "inhibition": "37.1% (inactive)"}, {"smiles": "Cc1noc(C)c1C(=O)OCC(=O)/C=C1\\N(C)c2ccccc2C1(C)C", "inhibition": "22.3% (inactive)"}, {"smiles": "CCOc1ccc2[nH]c(=O)c(CN(Cc3nnnn3Cc3ccccc3)CC3CCCO3)cc2c1", "note": "(stereo not given)", "inhibition": "15.2% (inactive)"}, {"smiles": "Cc1ccc2occ(/C=N/NC(=O)c3ccccc3C)c(=O)c2c1", "inhibition": "24% (inactive)"}, {"smiles": "CC(=O)Nc1cc(-c2ccc(N3CCN(C)CC3)cc2)cn2c(-c3ccc(F)cc3)cnc12", "inhibition": "45.5% (active)"}, {"smiles": "CN(C)c1ccnc2sc(C(=O)c3ccccc3)c(N)c12", "inhibition": "33.9% (inactive)"}, {"smiles": "CCOc1cc(C(=O)Nc2c(C)ccc3nsnc23)cc(OCC)c1OCC", "inhibition": "27.9% (inactive)"}, {"smiles": "Cc1ccc(-n2ncc3c(Nc4cccc(C(=O)O)c4)ncnc32)cc1", "inhibition": "35.6% (inactive)"}, {"smiles": "CC(C(=O)NC1CCCCC1)N1C(=O)c2cccc3cccc1c23", "note": "(stereo not given)", "inhibition": "39.8% (inactive)"}, {"smiles": "C[C@H](O)[C@@H]1C(=O)N2CCc3c([nH]c4ccccc34)[C@@H]2C[C@@H]1N(C)C(=O)Nc1ccc(F)cc1", "inhibition": "14.4% (inactive)"}, {"smiles": "O=C(O)c1ccc2c(=O)n3c(nc2c1)/C(=C/c1ccc(OC(F)F)cc1OC(F)F)CC3", "inhibition": "43.2% (active)"}, {"smiles": "CN(C)c1ccc(/C=N/Nc2cc(N3CCOCC3)nc(N3CCOCC3)n2)cc1", "inhibition": "14.8% (inactive)"}, {"smiles": "O=c1cc(CN2CCCCCCC2)c2c(ccc3ccccc32)o1", "inhibition": "14.7% (inactive)"}, {"smiles": "CCOCCCNC(=O)C(NC(=O)c1ccccc1O)c1ccccc1", "note": "(stereo not given)", "inhibition": "39.4% (inactive)"}, {"smiles": "COc1ccc2oc(C(=O)NCC(Cc3ccccc3)N(C)C)c(C)c2c1", "note": "(stereo not given)", "inhibition": "39.6% (inactive)"}, {"smiles": "COc1ccc2[nH]c(C(=O)N/N=C/c3cc(OC)c(OC)c(OC)c3)cc2c1", "inhibition": "49.6% (active)"}, {"smiles": "CC(=O)Nc1nc(C)c(-c2csc(Nc3ccc(S(N)(=O)=O)cc3)n2)s1", "inhibition": "79.2% (active)"}, {"smiles": "COc1cccc(C2c3[nH]c4ccccc4c3CCN2Cc2cccc(C)n2)c1", "note": "(stereo not given)", "inhibition": "26.3% (inactive)"}, {"smiles": "CCOc1cc(/C=N/Nc2cc(C)nc3ccc(C)cc23)ccc1O", "inhibition": "40.1% (active)"}, {"smiles": "O=C1NC(c2ccncc2)Nc2sc3c(c21)CCCC3", "note": "(stereo not given)", "inhibition": "39.4% (inactive)"}, {"smiles": "Cc1ccc2cc(C#N)c(NCCNC(=S)NCCCN3CCOCC3)nc2c1", "inhibition": "33.7% (inactive)"}, {"smiles": "O=C(c1ccc(Cl)cc1)N1N=C(c2ccccn2)CC1(O)C(F)(F)F", "note": "(stereo not given)", "inhibition": "1.98% (inactive)"}, {"smiles": "Cc1noc(C)c1COc1ccc2ccc(=O)oc2c1", "inhibition": "33.5% (inactive)"}, {"smiles": "CC(=O)Oc1c(C(=O)c2nnc(C)o2)c(=O)n(Cc2ccccc2)c2ccccc12", "inhibition": "38.8% (inactive)"}, {"smiles": "O=C(N/N=C/c1ccccc1O)C1CCCC1", "inhibition": "38.7% (inactive)"}, {"smiles": "COc1cccc(C2CC(c3cccs3)=NN2C(=O)CSC2=NCCS2)c1OC", "note": "(stereo not given)", "inhibition": "-80.4% (inactive)"}, {"smiles": "Cc1nc2sc(C(=O)c3ccccc3)c(N)c2c2c1CCCC2", "inhibition": "30.6% (inactive)"}, {"smiles": "C=CCNC(=O)c1ccc2c3n(nc2c1)-c1ccc(C)cc1CO3", "inhibition": "47.4% (active)"}, {"smiles": "CCOC(=O)c1cnc2nc(SCc3ccccc3Cl)[nH]n2c1=O", "inhibition": "20% (inactive)"}, {"smiles": "Cc1ccc(C)c(NC(=O)NNC(=O)c2ccc3ccccc3c2O)c1", "inhibition": "30.6% (inactive)"}, {"smiles": "COc1cc2ccccc2cc1C(=O)Nc1ccncc1", "inhibition": "39.2% (inactive)"}, {"smiles": "CCN(CC)c1ccc(/C=N/NC(=O)CNC(=O)c2cccs2)cc1", "inhibition": "54.1% (active)"}, {"smiles": "COc1cccc(/C=C/C(=O)OCC(=O)N2CCCc3ccccc32)c1", "inhibition": "38.8% (inactive)"}, {"smiles": "C=CCn1c(COc2cccc3cccnc23)nnc1SCC(=O)OC", "inhibition": "36.7% (inactive)"}, {"smiles": "O=C(/C=C/c1cn(-c2ccccc2)nc1-c1ccc2c(c1)OCCO2)NCCCN1CCOCC1", "inhibition": "33.2% (inactive)"}, {"smiles": "COC(=O)C1=CN(C)C=C(C(=O)OC)C1c1ccc(Cl)cc1Cl", "inhibition": "20% (inactive)"}, {"smiles": "CCOc1ccc2nc(NCCNC(=O)C(C)(C)C)c(C)cc2c1", "inhibition": "34.1% (inactive)"}, {"smiles": "O=C(NNC(=S)NC1CC2CCC1C2)c1ccc(Cl)cc1", "note": "(stereo not given)", "inhibition": "7.17% (inactive)"}, {"smiles": "COc1ccc(Br)cc1/C=N/Nc1ccc(Cl)c(C(=O)O)c1", "inhibition": "37.5% (inactive)"}, {"smiles": "CS(=O)(=O)c1ccc2nc(NC(=O)c3ccc(Cl)nc3)sc2c1", "inhibition": "66% (active)"}, {"smiles": "COCCCNc1nc2ccccc2nc1NS(=O)(=O)c1ccc(F)cc1", "inhibition": "29% (inactive)"}, {"smiles": "COc1cccc(Cn2cc(/C=N/NC(=O)c3cc(O)cc(O)c3)c3ccccc32)c1", "inhibition": "41.7% (active)"}, {"smiles": "c1ccc(-c2[nH]ncc2-c2nc3ccccc3[nH]2)cc1", "inhibition": "34.5% (inactive)"}, {"smiles": "O=C1c2cccc3cccc(c23)N1CN1CCN(c2ccccn2)CC1", "inhibition": "28.8% (inactive)"}, {"smiles": "COc1ccc(C2c3[nH]c4ccccc4c3CCN2CCCn2cccn2)cc1C", "note": "(stereo not given)", "inhibition": "29.8% (inactive)"}, {"smiles": "Nc1nnnn1CC(=O)N/N=C/c1ccc(-c2cccc(Cl)c2)o1", "inhibition": "22.7% (inactive)"}, {"smiles": "N#Cc1ccc(/C=C2\\CCn3c2nc2cc(C(=O)O)ccc2c3=O)cc1", "inhibition": "54.8% (active)"}, {"smiles": "COc1ccc(N(CC(=O)N/N=C/c2cccc3c2OCCO3)S(=O)(=O)c2ccc(NC(C)=O)cc2)cc1", "inhibition": "42.7% (active)"}, {"smiles": "O=c1c2c(nc3cc(-c4cccc(Cl)c4)[nH]n13)CCCC2", "inhibition": "-10.4% (inactive)"}, {"smiles": "CC(=O)NNC(=O)c1csc(Cc2c(Cl)sc3ccc(Cl)cc23)n1", "inhibition": "-2.26% (inactive)"}, {"smiles": "CCOc1ccc2[nH]c(=O)c(CN(Cc3nnnn3CCc3ccccc3)CC3CCCO3)cc2c1", "note": "(stereo not given)", "inhibition": "12.7% (inactive)"}, {"smiles": "COc1cc2cc(C(=O)N/N=C/c3cccc(OC)c3OC)[nH]c2cc1OC", "inhibition": "41.9% (active)"}, {"smiles": "O=C(Cn1cc(/C=N/NC(=O)c2cccc(C(F)(F)F)c2)c2ccccc21)Nc1ccc(F)cc1", "inhibition": "20.1% (inactive)"}, {"smiles": "NNC(=O)c1oc2nc(-c3ccccc3)cc(-c3ccco3)c2c1N", "inhibition": "14.3% (inactive)"}, {"smiles": "CCN1CCCC1CNc1ncnc2c1[nH]c1ccc(F)cc12", "note": "(stereo not given)", "inhibition": "31% (inactive)"}, {"smiles": "CCN(/N=C/c1ccc(N(C)C)cc1)c1nc2ccccc2[nH]1", "inhibition": "42.9% (active)"}, {"smiles": "CCOc1ccc2[nH]c(C(=O)N/N=C/c3cccc(OC)c3OC)cc2c1", "inhibition": "44.6% (active)"}, {"smiles": "CCN(CC)c1ccc(/C=N/Nc2nc(C)cc(=O)[nH]2)cc1", "inhibition": "28.2% (inactive)"}]}]}
